Test results reported in PubChem BioAssay (NCI).
This is part of a sample that, as a whole, favours compounds with a hit. Of some 79,000 tested, about 15% had one in any assay. Calls of active or inactive are those of the source. Rule as the data show it: active = growth inhibition above about 70%; inactive = the rest.

How the values were obtained:
[1] = NCI Yeast Anticancer Drug Screen. Data for the wt2 strain (AID 169);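 also: 0% = growth of vehicle-treated yeast cultures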; conditions: S. cerevisiae wt2 strain growth inhibition, active compounds read high
Procedure, shortened: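 Values express reduction in yeast growth under compound treatment, referenced to vehicle-treated cells.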

[2] = NCI Yeast Anticancer Drug Screen. Data for the sgs1 strain (AID 173);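 also: 0% = growth of vehicle-only control cultures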; conditions: S. cerevisiae sgs1 mutant, active compounds read high
Procedure, shortened: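 Treat defined-mutant yeast with compound; measure growth; calculate inhibition relative to vehicle-treated cells.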

[3] = NCI Yeast Anticancer Drug Screen. Data for the rad18 strain (AID 177); conditions: S. cerevisiae rad18 mutant growth inhibition, active compounds read high
Procedure, shortened: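 A genetically defined yeast mutant impaired in DNA damage repair was treated with test compounds, then its growth was measured against cultures receiving vehicle alone.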

[4] = NCI Yeast Anticancer Drug Screen. Data for the rad52 strain (AID 147);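 also: 0% = growth of vehicle-treated control cultures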; conditions: S. cerevisiae rad52 mutant growth inhibition, active compounds read high
Procedure, shortened: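 Screen used a yeast mutant impaired in DNA repair. After compound exposure, growth was measured. Values reflect inhibition compared with vehicle-treated cells.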

[5] = NCI Yeast Anticancer Drug Screen. Data for the wt1 strain (AID 149);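 also: 0% = growth of vehicle-treated wt1 cultures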; conditions: S. cerevisiae wt1 strain (SPY 50644) growth inhibition, active compounds read high
Procedure, shortened: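 Measured: growth of wt1 yeast under compound versus vehicle treatment, reported as inhibition.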

[6] = NCI Yeast Anticancer Drug Screen. Data for the rad50EPP+ strain (AID 151);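 also: 0% = growth of vehicle-treated control cultures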; conditions: S. cerevisiae rad50 mutant strain, active compounds read high
Procedure, shortened: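 Exposing the rad50EPP+ strain to each compound, growth was compared with vehicle-only cultures to give inhibition.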

[7] = NCI Yeast Anticancer Drug Screen. Data for the mgt1 strain (AID 153); conditions: S. cerevisiae mgt1 mutant growth inhibition, active compounds read high
Procedure, shortened: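 Genetically defined yeast (mgt1) treated with compound; inhibition of growth expressed against vehicle-treated controls.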

[8] = NCI Yeast Anticancer Drug Screen. Data for the rad50 strain (AID 155);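 also: 0% = growth of vehicle-only cultures of the same strain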; conditions: S. cerevisiae rad50 strain growth inhibition, active compounds read high
Procedure, shortened: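 Growth of the mutant yeast was measured after compound exposure and referenced to vehicle-treated cultures.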

[9] = NCI Yeast Anticancer Drug Screen. Data for the mec2-1 strain (AID 157); conditions: S. cerevisiae mec2-1 strain, active compounds read high
Procedure, shortened: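 Readout is yeast growth inhibition, normalised to vehicle-treated controls, in the mec2-1 strain exposed to compound.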

[10] = NCI Yeast Anticancer Drug Screen. Data for the rad14 strain (AID 159);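 also: 0% = growth of vehicle-treated control cultures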; conditions: S. cerevisiae rad14 strain growth inhibition, active compounds read high
Procedure, shortened: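 Here, inhibition of yeast growth was measured after compound exposure, using a strain with a genetic defect in DNA damage repair and vehicle-treated cultures as the reference.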

[11] = NCI Yeast Anticancer Drug Screen. Data for the sgs1 mgt1 strain (AID 161);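 also: 0% = growth of cultures given vehicle only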; conditions: S. cerevisiae sgs1 mgt1 strain, active compounds read high
Procedure, shortened: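 This yeast growth screen uses a strain with defined DNA-repair lesions; compound-treated growth is compared with vehicle-treated growth.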

[12] = NCI Yeast Anticancer Drug Screen. Data for the CLN2oe strain (AID 163);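 also: 0% = growth of vehicle-only control cultures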; conditions: S. cerevisiae CLN2oe strain, active compounds read high
Procedure, shortened: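 Values reflect how much compound exposure reduced yeast growth, referenced to vehicle-exposed cells. Assay organism is a strain with a defined genetic change affecting cell-cycle control.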

[13] = NCI Yeast Anticancer Drug Screen. Data for the bub3 strain (AID 167); conditions: S. cerevisiae bub3 mutant strain, active compounds read high
Procedure, shortened: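 Whole-cell yeast assay. The mutant strain was incubated with compounds, and growth inhibition was determined by comparison with vehicle-treated cells.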

[14] = NCI Yeast Anticancer Drug Screen. Data for the mlh1 strain (AID 171);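 also: 0% = growth of vehicle-treated control cultures of the same strain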; conditions: S. cerevisiae mlh1 strain growth inhibition, active compounds read high
Procedure, shortened: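 Steps: expose the defined-mutant yeast strain to compound; expose a parallel culture to vehicle; measure growth; express compound effect as inhibition relative to the vehicle culture.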

[15] = NCI Yeast Anticancer Drug Screen. Data for the mlh1 rad18 strain (AID 175); conditions: S. cerevisiae mlh1 rad18 strain growth inhibition, active compounds read high
Procedure, shortened: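 Test agents were incubated with a yeast strain of defined genotype (DNA damage repair defect). Inhibition of growth was derived by comparison with vehicle-exposed cultures.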

[16] = at 5.0 µM (retest, dose inferred, filed as 0.5)
[17] = at 50.0 µM (retest, dose inferred, filed as 5.0)

Measured: growth inhibition

CN(C)c1ccc2c(SCC(=O)OCC(=O)[C@@]3(O)CC[C@H]4[C@@H]5CCC6=CC(=O)C=C[C@]6(C)[C@H]5C(=O)C[C@@]43C)c3ccc(N(C)C)cc3nc2c1
inactive: [1]; at 1.2 µM -89% | [1]; at 3.7 µM -74% | [1]; at 11.0 µM -15% | [1]; at 33.0 µM 67% | [2]; at 1.2 µM 2% | [2]; at 3.7 µM -18% | [3]; at 1.2 µM -9% | [3]; at 3.7 µM 6%
active: [1]; at 100.0 µM 83% | [2]; at 11.0 µM 71% | [2]; at 33.0 µM 91% | [2]; at 100.0 µM 90% | [3]; at 11.0 µM 74% | [3]; at 33.0 µM 90% | [3]; at 100.0 µM 87%

NCCNCCNc1ccc(NCCNCCN)c2c1C(=O)c1c(O)ccc(O)c1C2=O
inactive: [4]; at 1.2 µM 34% | [4]; at 3.7 µM 48% | [5]; at 1.2 µM -49% | [5]; at 3.7 µM -2% | [5]; at 11.0 µM -4% | [5]; at 33.0 µM 0% | [5]; at 100.0 µM 12% | [6]; at 1.2 µM 9% | [6]; at 3.7 µM 36% | [6]; at 11.0 µM 69% | [6]; at 100.0 µM 69% | [7]; at 1.2 µM -2% | [7]; at 3.7 µM 0% | [7]; at 11.0 µM 1% | [7]; at 33.0 µM 7% | [7]; at 100.0 µM 19% | [8]; at 1.2 µM 17% | [8]; at 3.7 µM 49% | [8]; [16] 20% | [8]; [17] 66% | [9]; at 1.2 µM 27% | [9]; at 3.7 µM 1% | [9]; [16] 0% | [9]; at 11.0 µM -7% | [9]; at 33.0 µM 11% | [9]; [17] 45% | [9]; at 50.0 µM 0.2% | [9]; at 100.0 µM 31% | [10]; at 1.2 µM -4% | [10]; at 3.7 µM -2% | [10]; at 11.0 µM 0% | [10]; at 33.0 µM 5% | [10]; at 100.0 µM 15% | [11]; [16] -6% | [11]; [17] 8% | [11]; at 50.0 µM 15.1% | [12]; at 1.2 µM -10% | [12]; at 3.7 µM -7% | [12]; at 11.0 µM -10% | [12]; at 33.0 µM -9% | [12]; at 100.0 µM 40% | [13]; at 1.2 µM -4% | [13]; at 3.7 µM -11% | [13]; [16] 20% | [13]; at 11.0 µM -10% | [13]; at 33.0 µM -8% | [13]; [17] -1% | [13]; at 50.0 µM -1.95% | [13]; at 100.0 µM 20% | [1]; at 1.2 µM -3% | [1]; at 3.7 µM -3% | [1]; at 11.0 µM -3% | [1]; at 33.0 µM 14% | [1]; at 100.0 µM 53% | [14]; at 1.2 µM 0% | [14]; at 3.7 µM -2% | [14]; at 11.0 µM -1% | [14]; at 33.0 µM -1% | [14]; at 100.0 µM 16% | [2]; at 1.2 µM 1% | [2]; at 3.7 µM 4% | [2]; at 11.0 µM 2% | [2]; at 33.0 µM 13% | [2]; at 100.0 µM 25% | [15]; [16] 11% | [15]; [17] 0% | [15]; at 50.0 µM 16.5% | [3]; at 1.2 µM 4% | [3]; at 3.7 µM 2% | [3]; at 11.0 µM 9% | [3]; at 33.0 µM 22% | [3]; at 100.0 µM 48%
active: [4]; at 11.0 µM 91% | [4]; at 33.0 µM 93% | [4]; at 100.0 µM 85% | [6]; at 33.0 µM 84% | [8]; at 11.0 µM 82% | [8]; at 33.0 µM 88% | [8]; at 50.0 µM 87.7% | [8]; at 100.0 µM 84%

N#CNC(N)=Nc1cc2ccccc2c2ccccc12
active: [4]; at 11.0 µM 88% | [4]; at 33.0 µM 95% | [4]; at 100.0 µM 92% | [5]; at 33.0 µM 87% | [5]; at 100.0 µM 90% | [6]; at 33.0 µM 82% | [6]; at 100.0 µM 79% | [7]; at 11.0 µM 71% | [7]; at 33.0 µM 88% | [7]; at 100.0 µM 92% | [8]; at 11.0 µM 90% | [8]; at 33.0 µM 96% | [8]; [17] 97% | [8]; at 50.0 µM 89.5% | [8]; at 100.0 µM 90% | [9]; at 33.0 µM 78% | [9]; [17] 96% | [9]; at 100.0 µM 82% | [10]; at 11.0 µM 85% | [10]; at 33.0 µM 95% | [10]; at 100.0 µM 93% | [11]; [17] 96% | [11]; at 50.0 µM 78.8% | [12]; at 33.0 µM 83% | [12]; at 100.0 µM 84% | [13]; at 33.0 µM 87% | [13]; [17] 96% | [13]; at 50.0 µM 92.2% | [13]; at 100.0 µM 93% | [1]; at 33.0 µM 89% | [1]; at 100.0 µM 89% | [14]; at 11.0 µM 78% | [14]; at 33.0 µM 92% | [14]; at 100.0 µM 91% | [2]; at 11.0 µM 87% | [2]; at 33.0 µM 96% | [2]; at 100.0 µM 96% | [15]; [17] 97% | [15]; at 50.0 µM 85.7% | [3]; at 11.0 µM 78% | [3]; at 33.0 µM 94% | [3]; at 100.0 µM 92%
inactive: [4]; at 1.2 µM 34% | [4]; at 3.7 µM 60% | [5]; at 1.2 µM 3% | [5]; at 3.7 µM 25% | [5]; at 11.0 µM 61% | [6]; at 1.2 µM 8% | [6]; at 3.7 µM 16% | [6]; at 11.0 µM 61% | [7]; at 1.2 µM 27% | [7]; at 3.7 µM 40% | [8]; at 1.2 µM 45% | [8]; at 3.7 µM 69% | [8]; [16] 60% | [9]; at 1.2 µM 24% | [9]; at 3.7 µM 32% | [9]; [16] 48% | [9]; at 11.0 µM 58% | [9]; at 50.0 µM 67.1% | [10]; at 1.2 µM 36% | [10]; at 3.7 µM 53% | [11]; [16] 57% | [12]; at 1.2 µM 38% | [12]; at 3.7 µM 46% | [12]; at 11.0 µM 68% | [13]; at 1.2 µM 34% | [13]; at 3.7 µM 32% | [13]; [16] 40% | [13]; at 11.0 µM 67% | [1]; at 1.2 µM 17% | [1]; at 3.7 µM 12% | [1]; at 11.0 µM 62% | [14]; at 1.2 µM 31% | [14]; at 3.7 µM 50% | [2]; at 1.2 µM 20% | [2]; at 3.7 µM 58% | [15]; [16] 54% | [3]; at 1.2 µM 21% | [3]; at 3.7 µM 34%
